This note sets out measurements from PubChem BioAssay (EPA / NIEHS).

Calls of active or inactive are those of the source. The calls were made as follows: active = hit-call score of the fitted dose curve at least 0.9, where 1 is the maximum; inactive = score below 0.9.

A short description of assay [1]: ATG_EGR_CIS: Attagene CIS-FACTORIAL HepG2 Assay for human Early Growth Response 1 (EGR1) (AID 2282938). The following applies: HepG2 Attagene CIS-FACTORIAL EGR reporter mRNA; actives raise or lower the signal. In short, it runs like this: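 Activity is taken as induction or loss of reporter mRNA versus DMSO, fitted bidirectionally. Transcripts from cis-regulated reporter units in transiently transfected HepG2 were measured after 24 h by RT-PCR with capillary electrophoresis.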

Assay [2] can be described thus: ATG_M_19_CIS: Attagene CIS-FACTORIAL HepG2 Assay for M19 Transcription Factor (Internal Marker) (AID 2282939). The following applies: HepG2 Attagene CIS-FACTORIAL M19 internal marker reporter; actives raise or lower the signal. In short, it runs like this:
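Signals come from fluorescence of labelled reporter-specific PCR fragments resolved by capillary electrophoresis, following 24 h treatment of HepG2 cells transfected with cis-promoter reporter units; activity was fitted in both directions relative to DMSO.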

The nature of assay [3]: ATG_Ets_CIS: Attagene CIS-FACTORIAL HepG2 Assay for human Erythroblast Transformation Specific (ETS) (AID 2282941). The following applies: HepG2 ETS cis-reporter transcription, actives raise or lower the signal. In short, it runs like this:
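HepG2 cells transiently transfected with cis-promoter reporter transcription units were dosed for 24 h; reporter mRNA was measured by RT-PCR, 6-FAM primer extension, HpaI digestion and capillary electrophoresis, with bidirectional fitting against DMSO baseline.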

The nature of assay [4]: ATG_FoxO_CIS: Attagene CIS-FACTORIAL HepG2 Assay for human Forkhead box O (FoxO) (AID 2282943). To be noted: HepG2 Attagene cis-reporter, FoxO element, mRNA; actives raise or lower the signal. In short, it runs like this:
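Values reflect reporter mRNA induction or loss in HepG2 cells 24 h post-dosing, fitted bidirectionally with DMSO as negative control and baseline. Detection used RT-PCR and fluorescence capillary electrophoresis.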

Assay [5] in a line: ATG_GATA_CIS: Attagene CIS-FACTORIAL HepG2 Assay for human GATA Binding Protein (AID 2282944). The following applies: HepG2 GATA cis-element reporter, Attagene multiplex mRNA; actives raise or lower the signal. A digest of the protocol: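 After transfecting HepG2 cells with multiple cis-regulated reporter units, chemicals are dosed for 24 h; isolated RNA undergoes RT-PCR and fluorescent labeling before capillary electrophoresis, with activity expressed against DMSO.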

Assay [6] can be described thus: ATG_GLI_CIS: Attagene CIS-FACTORIAL HepG2 Assay for human Zinc Finger Protein GLI1 (AID 2282945). To be noted: HepG2, Attagene cis-factorial reporter mRNA, GLI element; actives raise or lower the signal. In short, it runs like this:
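HepG2 cells transiently transfected with cis-promoter multiplexed reporter units report endogenous transcription factor activity. After 24 h chemical exposure, reporter mRNA was quantified by RT-PCR, 6-FAM labelling, HpaI digestion and capillary electrophoresis, with bidirectional fitting against DMSO.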

Assay [7] in a line: ATG_GRE_CIS: Attagene CIS-FACTORIAL HepG2 Assay for human Glucocorticoid Response Elements (GRE) (AID 2282947). To be noted: HepG2 GRE cis-reporter, Attagene multiplex mRNA; actives raise or lower the signal. In short, it runs like this: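 Following 24 h chemical exposure of transiently transfected HepG2 cells, total RNA was reverse-transcribed and reporter cDNA amplified, fluorescently labelled and sized by capillary electrophoresis. Signal gain or loss was fitted relative to DMSO vehicle.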

Assay [8] can be described thus: ATG_ISRE_CIS: Attagene CIS-FACTORIAL HepG2 Assay for human Interferon Regulatory Factor 1 (IRF1) binding to an Interferon-Stimulated Response Element (ISRE) (AID 2282948). To be noted: HepG2 ISRE cis-reporter (Attagene), mRNA transcription readout; actives raise or lower the signal. In short, it runs like this:
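HepG2 cells transiently transfected with multiplexed cis-promoter reporter units; after 24 h compound exposure, reporter mRNA quantified by RT-PCR, FAM labelling, HpaI digestion and capillary electrophoresis. Bidirectional fit versus DMSO baseline.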

Assay [9] can be described thus: ATG_M_32_CIS: Attagene CIS-FACTORIAL HepG2 Assay for M32 Transcription Factor (Internal Marker) (AID 2282949).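 Also: background control marker of the multiplexed CIS panel rather than a real target.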 To be noted: HepG2 Attagene cis-factorial M32 reporter, mRNA; actives raise or lower the signal. A digest of the protocol: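 Fluorescent capillary electrophoresis peaks of HpaI-digested, FAM-labelled RT-PCR reporter products give the signal. Source: transiently transfected human liver HepG2 cells, 24 h after chemical dosing; bidirectional fitting against DMSO.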

Assay [10] is described as follows: ATG_M_06_CIS: Attagene CIS-FACTORIAL HepG2 Assay for M06 Transcription Factor (Internal Marker) (AID 2282950). To be noted: HepG2 Attagene CIS-FACTORIAL M06 internal marker reporter; actives raise or lower the signal. In short, it runs like this: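 HepG2 liver cells, 24 h exposure. Reporter transcripts from transfected cis-element constructs quantified by RT-PCR/capillary electrophoresis fluorescence. Bidirectional curve fit against DMSO.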

Assay [11] has as its target Hypoxia-inducible factor 1-alpha (Homo sapiens) (UniProt Q16665). Briefly: ATG_HIF1a_CIS: Attagene CIS-FACTORIAL HepG2 Assay for human Hypoxia Inducible Factor 1 (HIF1A) (AID 2282951). To be noted: HepG2 Attagene cis-factorial HIF1a reporter transcription; actives raise or lower the signal. A digest of the protocol: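 Fluorescence intensity of capillary-separated, 6-FAM-labelled reporter amplicons gives mRNA induction in HepG2 cells carrying transfected cis-promoter reporter units; cells exposed 24 h, responses fitted up or down from DMSO.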

For assay [12], the target named is Heat shock factor protein 1 (Homo sapiens) (UniProt Q00613). The assay is described as follows: ATG_HSE_CIS: Attagene CIS-FACTORIAL HepG2 Assay for human Heat Shock Transcription Factor 1 (HSE) (AID 2282953). The following applies: HepG2 HSE cis-reporter, Attagene RNA transcription; actives raise or lower the signal. In short, it runs like this:
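Endogenous transcription factor activity captured via cis-promoter reporter units transfected into HepG2; treatment lasted 24 h. Fluorescence intensity of reporter fragments analysed with bidirectional curve fitting, DMSO baseline.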

A short description of assay [13]: ATG_MRE_CIS: Attagene CIS-FACTORIAL HepG2 Assay for human Metal Responsive Element (MRE) (AID 2282954). To be noted: HepG2 MRE cis-reporter transcription, Attagene multiplex; actives raise or lower the signal. In short, it runs like this: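 Step one: transfect HepG2 with cis-regulated reporter units. Step two: dose 24 h. Step three: isolate RNA, RT-PCR, 6-FAM label, HpaI digest, capillary electrophoresis. Fit bidirectionally to DMSO.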

Assay [14] can be described thus: ATG_PBREM_CIS: Attagene CIS-FACTORIAL HepG2 Assay for human Phenobarbital-responsive Enhancer Module (PBREM) (AID 2282955). The following applies: HepG2 PBREM cis-reporter, Attagene multiplexed transcription; actives raise or lower the signal. A digest of the protocol:
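Cells were transfected with cis-element reporter units and treated for 24 h, after which RNA was extracted and reporter transcripts measured by RT-PCR and capillary electrophoresis.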

Assay [15] addresses Paired box protein Pax-6 (Homo sapiens) (UniProt P26367). The assay is described as follows: ATG_Pax6_CIS: Attagene CIS-FACTORIAL HepG2 Assay for human Paired Box 6 (PAX6) (AID 2282956). The following applies: HepG2 CIS-FACTORIAL PAX6 reporter transcription, RNA readout; actives raise or lower the signal. A digest of the protocol: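 HepG2 cells transiently transfected with multiplexed cis-promoter reporter units (endogenous TF activity) were dosed for 24 h. Reporter mRNA was quantified by RT-PCR, 6-FAM labeling, HpaI digestion and capillary electrophoresis; bidirectional fitting versus DMSO baseline.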

Assay [16] can be described thus: ATG_ERE_CIS: Attagene CIS-FACTORIAL HepG2 Assay for Estrogen Response Element (ERE) (AID 2282940). The following applies: HepG2 ERE cis-reporter, Attagene RNA transcript; actives raise or lower the signal. In short, it runs like this: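 Fluorescence of capillary-separated, FAM-labelled reporter cDNA fragments indicates reporter mRNA levels in HepG2 cells exposed to chemicals for 24 h. Transient transfection with cis-regulated units; data fitted in both directions against DMSO.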

In assay [17] the target is Hepatocyte nuclear factor 3-beta (Homo sapiens) (UniProt Q9Y261). Briefly: ATG_FoxA2_CIS: Attagene CIS-FACTORIAL HepG2 Assay for human Forkhead box A2 (FOXA2) (AID 2282942). The following applies: HepG2 cis-reporter transcription factor activity, 24 h; actives raise or lower the signal. In short, it runs like this:
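Reporter transcript induction is measured by fluorescence after capillary electrophoresis of RT-PCR products from HepG2 cells exposed 24 h. Cis-regulated reporter units report endogenous factor activity; curves fitted both directions against DMSO.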

Assay [18] addresses Bile acid receptor (Homo sapiens) (UniProt Q96RI1). Briefly: ATG_IR1_CIS: Attagene CIS-FACTORIAL HepG2 Assay for human Nuclear Receptor Subfamily 1 Group H Member 4 (NR1H4), IR1 submotif (AID 2282946). To be noted: IR1 reporter transcription, actives raise or lower the signal. In short, it runs like this:
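Transient MRTU transfection, HepG2; 24 h dosing; RNA → RT-PCR → 6-FAM primer extension → HpaI digest → capillary electrophoresis fluorescence. Gain/loss of signal fitted relative to DMSO.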

Assay [19] addresses Hepatocyte nuclear factor 6 (Homo sapiens) (UniProt Q9UBC0). The assay is described as follows: ATG_HNF6_CIS: Attagene CIS-FACTORIAL HepG2 Assay for human Hepatocyte Nuclear Factor 6 (HNF6) (AID 2282952). The following applies: HepG2 Attagene cis-factorial HNF6 reporter transcription; actives raise or lower the signal. A digest of the protocol: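 HepG2 cells transiently transfected with cis-element-driven multiple reporter transcription units, dosed 24 h; reporter mRNA quantified by RT-PCR, FAM primer extension, HpaI digestion and capillary electrophoresis; bidirectional fit versus DMSO baseline.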

Sequence of Hepatocyte nuclear factor 6 (Homo sapiens) (Q9UBC0 whole entry, looked up): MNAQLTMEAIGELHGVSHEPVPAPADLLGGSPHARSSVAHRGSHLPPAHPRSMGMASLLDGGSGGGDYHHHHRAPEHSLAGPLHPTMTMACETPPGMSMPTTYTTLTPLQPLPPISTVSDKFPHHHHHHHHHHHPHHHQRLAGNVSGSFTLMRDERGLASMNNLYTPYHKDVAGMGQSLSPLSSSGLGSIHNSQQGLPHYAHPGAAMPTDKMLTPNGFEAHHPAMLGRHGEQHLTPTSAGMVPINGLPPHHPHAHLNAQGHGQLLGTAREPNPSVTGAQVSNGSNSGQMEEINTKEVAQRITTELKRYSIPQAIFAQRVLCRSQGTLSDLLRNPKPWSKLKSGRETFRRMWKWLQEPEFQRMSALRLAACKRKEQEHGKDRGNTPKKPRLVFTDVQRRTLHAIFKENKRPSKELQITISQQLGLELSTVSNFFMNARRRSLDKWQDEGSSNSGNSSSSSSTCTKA
Sequence of Hypoxia-inducible factor 1-alpha (Homo sapiens) (Q16665 whole entry, looked up): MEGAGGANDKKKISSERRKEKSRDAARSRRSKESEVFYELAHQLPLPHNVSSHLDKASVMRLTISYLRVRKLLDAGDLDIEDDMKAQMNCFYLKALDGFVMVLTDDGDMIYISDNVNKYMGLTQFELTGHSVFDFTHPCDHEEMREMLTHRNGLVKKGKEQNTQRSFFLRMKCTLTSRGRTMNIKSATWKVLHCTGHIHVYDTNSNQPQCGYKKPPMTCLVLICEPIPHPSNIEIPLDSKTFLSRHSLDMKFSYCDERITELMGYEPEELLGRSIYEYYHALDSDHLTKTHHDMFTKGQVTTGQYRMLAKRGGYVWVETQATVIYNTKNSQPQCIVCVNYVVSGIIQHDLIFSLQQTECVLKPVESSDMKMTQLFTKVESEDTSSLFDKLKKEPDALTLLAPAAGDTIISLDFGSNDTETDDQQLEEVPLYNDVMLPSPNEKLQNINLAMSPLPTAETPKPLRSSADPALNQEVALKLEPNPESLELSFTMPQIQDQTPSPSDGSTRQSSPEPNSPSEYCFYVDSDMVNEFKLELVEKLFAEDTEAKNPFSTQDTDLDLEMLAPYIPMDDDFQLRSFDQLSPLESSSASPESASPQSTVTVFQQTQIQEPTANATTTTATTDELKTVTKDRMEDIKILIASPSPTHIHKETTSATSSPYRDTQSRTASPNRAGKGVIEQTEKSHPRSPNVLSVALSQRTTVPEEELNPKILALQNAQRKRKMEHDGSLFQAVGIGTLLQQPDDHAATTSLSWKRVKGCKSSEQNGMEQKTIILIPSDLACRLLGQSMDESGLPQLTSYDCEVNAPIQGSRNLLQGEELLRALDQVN
Sequence of Paired box protein Pax-6 (Homo sapiens) (P26367 whole entry, looked up): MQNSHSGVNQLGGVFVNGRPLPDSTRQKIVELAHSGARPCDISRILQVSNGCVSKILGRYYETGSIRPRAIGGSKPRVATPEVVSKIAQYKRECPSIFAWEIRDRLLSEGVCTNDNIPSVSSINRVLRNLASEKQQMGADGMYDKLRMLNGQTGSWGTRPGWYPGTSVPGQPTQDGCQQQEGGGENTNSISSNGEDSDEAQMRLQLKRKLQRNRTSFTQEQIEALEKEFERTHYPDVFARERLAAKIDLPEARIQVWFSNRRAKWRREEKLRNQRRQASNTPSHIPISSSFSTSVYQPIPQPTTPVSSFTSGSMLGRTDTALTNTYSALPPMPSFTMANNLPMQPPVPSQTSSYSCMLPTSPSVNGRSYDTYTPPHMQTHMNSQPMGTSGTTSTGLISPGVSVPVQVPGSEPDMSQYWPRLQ
Sequence of Bile acid receptor (Homo sapiens) (Q96RI1 whole entry, looked up): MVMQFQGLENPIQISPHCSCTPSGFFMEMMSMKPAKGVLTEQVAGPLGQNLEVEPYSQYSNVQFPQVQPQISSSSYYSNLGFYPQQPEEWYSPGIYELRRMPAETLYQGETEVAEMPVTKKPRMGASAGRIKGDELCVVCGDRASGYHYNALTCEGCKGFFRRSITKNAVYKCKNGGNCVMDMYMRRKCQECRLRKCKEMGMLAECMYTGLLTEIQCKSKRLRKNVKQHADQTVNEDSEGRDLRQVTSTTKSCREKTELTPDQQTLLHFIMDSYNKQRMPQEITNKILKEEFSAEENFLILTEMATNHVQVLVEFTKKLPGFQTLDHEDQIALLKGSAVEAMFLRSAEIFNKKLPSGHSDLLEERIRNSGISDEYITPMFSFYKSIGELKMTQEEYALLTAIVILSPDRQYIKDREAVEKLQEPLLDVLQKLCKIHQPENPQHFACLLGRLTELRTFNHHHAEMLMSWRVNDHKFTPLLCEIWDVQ
Sequence of Hepatocyte nuclear factor 3-beta (Homo sapiens) (Q9Y261 whole entry, looked up): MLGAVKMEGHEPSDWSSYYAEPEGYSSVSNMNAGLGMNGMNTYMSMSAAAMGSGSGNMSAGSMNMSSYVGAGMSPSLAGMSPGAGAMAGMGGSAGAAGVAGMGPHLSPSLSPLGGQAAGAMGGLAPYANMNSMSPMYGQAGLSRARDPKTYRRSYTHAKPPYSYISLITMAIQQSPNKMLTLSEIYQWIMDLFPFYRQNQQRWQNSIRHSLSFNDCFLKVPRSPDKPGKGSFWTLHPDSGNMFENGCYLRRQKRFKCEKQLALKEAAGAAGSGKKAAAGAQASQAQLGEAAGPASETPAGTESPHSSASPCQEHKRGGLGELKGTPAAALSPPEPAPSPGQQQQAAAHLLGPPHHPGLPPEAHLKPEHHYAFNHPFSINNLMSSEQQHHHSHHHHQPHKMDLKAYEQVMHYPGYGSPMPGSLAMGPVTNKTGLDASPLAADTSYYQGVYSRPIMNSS
Sequence of Heat shock factor protein 1 (Homo sapiens) (Q00613 whole entry, looked up, the tested form may be a part): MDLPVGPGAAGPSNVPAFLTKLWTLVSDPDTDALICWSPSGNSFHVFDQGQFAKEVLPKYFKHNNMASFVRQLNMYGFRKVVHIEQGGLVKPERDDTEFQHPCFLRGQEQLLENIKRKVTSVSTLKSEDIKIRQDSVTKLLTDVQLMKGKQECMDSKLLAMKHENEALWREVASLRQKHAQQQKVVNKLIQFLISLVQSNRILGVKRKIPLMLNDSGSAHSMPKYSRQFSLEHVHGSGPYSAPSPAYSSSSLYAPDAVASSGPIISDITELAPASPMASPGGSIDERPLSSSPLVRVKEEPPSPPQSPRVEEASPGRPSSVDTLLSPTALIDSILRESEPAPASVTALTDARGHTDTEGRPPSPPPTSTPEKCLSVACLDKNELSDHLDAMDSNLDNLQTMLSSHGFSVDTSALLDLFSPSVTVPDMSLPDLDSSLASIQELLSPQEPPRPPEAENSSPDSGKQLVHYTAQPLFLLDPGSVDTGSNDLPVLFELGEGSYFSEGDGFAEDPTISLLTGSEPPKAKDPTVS

On to `Oc1c(Cl)cc(Cl)cc1Cl`, for which the compound was called inactive in assay [1], in assay [2], in assay [3], in [4], in [5] and in assay [6]. Further, the compound was classed as inactive in [7], in assay [8], in assay [9], in [10], in [12] and in assay [13]. Besides, the outcome in [14] and in assay [15] was inactive. In addition, the AC50 in assay [11] was 41.6 µM (active).

Take `CC(C)[C@@H](Nc1ccc(C(F)(F)F)cc1Cl)C(=O)OC(C#N)c1cccc(Oc2ccccc2)c1` (some centres not stated): the result in assay [1], in assay [2], in [16], in assay [3], in assay [17] and in assay [4] was inactive. For the same compound, the outcome in [5], in assay [6], in assay [18], in assay [7], in [8] and in assay [9] was inactive. In addition, the result in [10], in [11], in assay [19], in [12], in assay [13] and in assay [15] was inactive. Besides, the AC50 in assay [14] is 1.43 µM (active).

As for `CC(=O)C(F)(F)C(F)(F)F`, the compound was called inactive in [1], in assay [2], in [16], in [3], in [17] and in assay [4]. Also, the outcome in assay [5], in assay [6], in assay [18], in assay [7], in assay [8] and in assay [9] was inactive. For the same compound, the result in assay [10], in [11], in [19], in assay [13], in [14] and in assay [15] was inactive.

With `CCCCN(CCCC)C(=S)[S-].CCCCN(CCCC)C(=S)[S-].[Ni+2]`, the call in assay [1], in assay [2], in assay [16], in [3], in assay [4] and in [5] was inactive. Further, the compound was called inactive in [6], in assay [7], in assay [8], in assay [9], in assay [10] and in assay [11]. In addition, the compound was classed as inactive in assay [19], in assay [13] and in [15].

Broadly, the AC50 is the concentration at which the activity in the assay is half-maximal.
